Test results as given in PubChem BioAssay AID1851 (National Center for Advancing Translational Sciences (NCATS), 2009).
The whole screen tested about 16,000 compounds, of which about 5,700 (36%) were called active. Not shown: some 24% with an inconclusive outcome. The call rests on the fitted dose curve; in most records, active means well fitted curve in the direction sought with a large enough effect; inconclusive means small, poorly fitted or top-dose-only effect, or effect the other way; inactive means no such curve, though single readings can be large or run the other way. This is one part of the list.

Target: Cytochrome P450 1A2 (Homo sapiens) (UniProt P05177)
Sequence (P05177 whole entry, looked up): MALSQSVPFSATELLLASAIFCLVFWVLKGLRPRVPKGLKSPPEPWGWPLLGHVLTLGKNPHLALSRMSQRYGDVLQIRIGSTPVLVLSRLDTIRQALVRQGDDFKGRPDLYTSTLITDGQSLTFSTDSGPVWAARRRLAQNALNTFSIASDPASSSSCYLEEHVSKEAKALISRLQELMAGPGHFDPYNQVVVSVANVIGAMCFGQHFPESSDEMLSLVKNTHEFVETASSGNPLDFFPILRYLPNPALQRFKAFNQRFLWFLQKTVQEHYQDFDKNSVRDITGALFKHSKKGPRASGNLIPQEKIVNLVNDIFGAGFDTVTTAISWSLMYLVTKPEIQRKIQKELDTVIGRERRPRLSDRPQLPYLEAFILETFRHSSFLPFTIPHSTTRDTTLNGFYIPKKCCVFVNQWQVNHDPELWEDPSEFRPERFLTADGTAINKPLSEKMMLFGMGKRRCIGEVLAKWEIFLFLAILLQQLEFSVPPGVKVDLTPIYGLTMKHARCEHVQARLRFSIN
Assay: Cytochrome panel assay with activity outcomes
Conditions: recombinant CYP, pro-luciferin dealkylation, luminescence, p450-cyp1a2; series mostly up to 57.1 µM; activity, negative = inhibition: at the top concentration
On the % scale 0 is the no-effect control and ±100 the full control effect.

AC50, inactive:
Cc1ccc(C(=O)NCCCN2CCOCC2)cc1N1CCCC1=O, CCCCNC(=O)NS(=O)(=O)c1ccc(C(=O)OC(C)C)o1

AC50, active:
COCCCNC(=O)/C=C/c1cccc(Cl)c1 6.31 µM, CN(C)c1ccc(-c2cncnc2-n2ccnc2)cc1 2.51 µM, COc1ccc(-n2c(=O)c(C)nc3cnc(N4CCOCC4)nc32)cc1 12.6 µM, COc1ccc2[nH]cc(CCNc3cc(-c4ccc(C(=O)N(C)C)cc4)ncn3)c2c1 20 µM, COc1ccccc1-c1ccc2ncnc(N3CCN(C)CC3)c2c1 3.16 µM, COc1ccc(Oc2ncc3nc(C)c(=O)n(C[C@H]4CCCO4)c3n2)cc1 12.6 µM, N#CCCn1c(=O)c(-c2cccs2)nc2cnc(Nc3ccccc3)nc21 5.01 µM, CCOC(=O)C1CCCN(C/C=C/c2ccccc2[N+](=O)[O-])C1 (stereo unspecified) 4.47 µM, CSc1nncn1/N=C/c1ccc2c(c1)OCO2 4.47 µM, O=C(N/N=C\c1cn(-c2ccccc2)nc1-c1ccccc1)c1ccc(Br)o1 3.55 µM, CCN=C(Nc1cccc(F)c1)SC1CC(=O)N(c2ccc(OC)cc2)C1=O (stereo unspecified) 6.31 µM, COc1cccc(/C=N/n2c(=S)n(C)c3cc(C)c(C)cc32)c1OC 2.24 µM, CN(C)c1ccc(-c2cncnc2NCc2cccnc2)cc1 1 µM, CN(Cc1ccco1)c1ncnc2ccc(-c3cccc(NS(C)(=O)=O)c3)cc12 0.398 µM, CN1CCN(c2ccnc(-c3cccc(NS(C)(=O)=O)c3)n2)CC1 12.6 µM, Cc1ccccc1C(=O)NC(=S)NCC(=O)c1ccccc1 10 µM, CN(C)c1ncc2nc(-c3ccc(F)cc3)c(=O)n(C3CC3)c2n1 1.58 µM, O=S(=O)(N/N=C\c1cn(-c2ccccc2)nc1-c1ccccc1)c1ccccc1 3.55 µM, COc1ccc2[nH]cc(CCNc3ncncc3-c3ccccc3Cl)c2c1 0.631 µM, COc1cc(N=c2ssnc2Cl)cc(OC)c1OC 3.16 µM, O=C(NC(=S)Nc1cccc(Cl)c1N1CCCCC1)c1ccco1 12.6 µM

activity, negative = inhibition, inactive:
COC(=O)[C@@]1(Cc2ccc(F)cc2)[C@H]2c3cc(C(=O)N(C)C)n(Cc4ccc(C)c(F)c4F)c3C[C@H]2CN1C(=O)c1ccccc1 -11.2%, CO[C@H]1COC(=O)[C@H]2CCCN2C(=O)[C@@H](C)COC(=O)C/C=C\[C@@H]1C -1.05% [at 11.4 µM], CC[C@@H](C)[C@H]1O[C@]2(CC[C@@H]1C)C[C@@H]1C[C@H](C/C=C(/C)[C@H](O[C@@H]3C[C@H](OC)[C@H](O[C@@H]4C[C@H](OC)[C@@H](O)[C@H](C)O4)[C@H](C)O3)[C@@H](C)/C=C\C=C3CO[C@@H]4[C@H](O)C(C)=C[C@@H](C(=O)O1)[C@]34O)O2 (tested in a mixture with another compound) -15.8%, CN1CCc2c(sc3c2c(=O)n(-c2ccccc2)c2nncn32)C1 -17.6%, C/C(CCC(=O)OC[C@@H]1O[C@H](C#Cc2ccccc2)C=C[C@@H]1Oc1ccc(C)cc1)=N/O[C@@H](C)c1cc(-c2c(C)cc(C)cc2C)no1 -4.43% [at 11.4 µM], CCSc1nnc(-c2ccccc2NC(C)=O)c(=O)[nH]1 -12.1%, COc1ccc(NC(=O)C23CC4CC(C2)CC(n2cnc(Br)n2)(C4)C3)c(C)c1 -11%, Cc1nc2ccccn2c1/C(O)=C1\C(=O)C(=O)N(CCN2CCOCC2)C1c1cccnc1 (stereo unspecified) -17.5%, Cc1ccccc1-c1nc(CS(=O)CC(=O)NCCN2CCN(Cc3ccccc3)CC2)c(C)o1 (stereo unspecified) -37.3%, CN1CCN(c2ncc3nc(-c4ccccc4)c(=O)n(Cc4ccc(F)cc4)c3n2)CC1 -20%, CCOCCCN1C(=O)CN(C2CCCCC2)C(=O)C1c1ccc(OCC)c(OC)c1 (stereo unspecified) 1.09%, N#Cc1cccc(NC(=O)N2CCCC3(CCN(C(=O)c4csnn4)CC3)C2)c1 10.4%, O=C1C=C[C@@H](O)[C@H]2[C@@H]3C(=O)N(c4cccc(Oc5ccccc5)c4)C(=O)[C@@H]3CC[C@H]12 -5.61% [at 11.4 µM], CCC(=O)[C@@]1(C)[C@H](C)C[C@@H]2[C@@H]3CCC4=CC(=O)C=C[C@@]4(C)[C@H]3[C@H](O)C[C@]21C -19.8% [at 25.6 µM], O=C(O)Cc1ccc(NC(=O)C2CCCCC2C(=O)O)cc1 (stereo unspecified) -4.46%, CO[C@H]1COC(=O)C/C=C\[C@@H](C)[C@H](OC)COC(=O)CCC[C@@H]1C -5.95% [at 11.4 µM], COc1ccc(NC(=O)N2CCC3(CC2)CCN(C(=O)c2cccc(F)c2)CC3)cc1 -14.4%, O=C(c1ccco1)N1CCN(c2cc(=O)n(C3CCCCC3)c(=O)[nH]2)CC1 1.95%, N#Cc1cccc(NC(=O)N2CCC3(CC2)CCN(C(=O)c2ccco2)CC3)c1 -19.1%, O=C(Nc1ccc2oc(=O)c(C(=O)O)cc2c1)Oc1ccccc1 -15.3% [at 2.29 µM], Cn1c(=O)c2c(nc(N3CCN(c4ccccn4)CC3)n2Cc2ccccc2Cl)n(C)c1=O -17%, Cc1ccc2c(c1)N(CCC(=O)NCC1CCCO1)C(=O)CO2 (stereo unspecified) -29.1%, O[C@@](CCN1CCCCC1)(c1ccccc1)[C@@H]1C[C@H]2C=C[C@@H]1C2 -9.3% [at 25.6 µM]
